Holding throughout (experiment): protein domain microarray probed with biotinylated miRNA; Domain array: 20 mM Tris-HCl pH 7.4, 200 mM KCl, 0.2 mM EDTA, 0.05% NP40, 2 ug/ul heparin, overnight 4 C. ORF array: PBS pH 7.0 with RNase inhibitor, 100 ng RNA; high values mean tight binding
Common to all, as to conditions: ssRNA

The target of one assay is T1, ADARB2(2) (Homo sapiens, UniProt Q9NS39).
T1 sequence: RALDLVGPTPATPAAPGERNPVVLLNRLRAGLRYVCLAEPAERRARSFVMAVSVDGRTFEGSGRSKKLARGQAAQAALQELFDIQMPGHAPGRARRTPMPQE

The target of a further assay is FBP3(1-4) (Homo sapiens, UniProt Q96I24).
A further assay deals with IGF2BP3(3-4) (Homo sapiens, UniProt O00425).
The target of another assay is T2, DGCR8 (Homo sapiens, UniProt Q8WYQ5).
T2 sequence: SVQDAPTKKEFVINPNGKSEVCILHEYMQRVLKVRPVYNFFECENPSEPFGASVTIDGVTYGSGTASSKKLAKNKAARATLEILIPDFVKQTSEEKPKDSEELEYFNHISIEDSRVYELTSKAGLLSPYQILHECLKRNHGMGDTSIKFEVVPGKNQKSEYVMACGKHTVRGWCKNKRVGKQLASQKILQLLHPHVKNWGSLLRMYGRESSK

For another assay, the target named is T3, QKI (Homo sapiens, UniProt Q96PU8).
T3 sequence: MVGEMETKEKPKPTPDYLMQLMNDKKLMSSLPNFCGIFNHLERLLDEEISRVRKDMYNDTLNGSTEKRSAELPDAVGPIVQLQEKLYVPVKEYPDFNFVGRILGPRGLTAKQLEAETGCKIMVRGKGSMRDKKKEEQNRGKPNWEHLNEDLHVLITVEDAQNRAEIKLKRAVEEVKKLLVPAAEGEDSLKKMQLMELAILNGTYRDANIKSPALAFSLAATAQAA

Sequence of FBP3(1-4) (Q96I24 57-441): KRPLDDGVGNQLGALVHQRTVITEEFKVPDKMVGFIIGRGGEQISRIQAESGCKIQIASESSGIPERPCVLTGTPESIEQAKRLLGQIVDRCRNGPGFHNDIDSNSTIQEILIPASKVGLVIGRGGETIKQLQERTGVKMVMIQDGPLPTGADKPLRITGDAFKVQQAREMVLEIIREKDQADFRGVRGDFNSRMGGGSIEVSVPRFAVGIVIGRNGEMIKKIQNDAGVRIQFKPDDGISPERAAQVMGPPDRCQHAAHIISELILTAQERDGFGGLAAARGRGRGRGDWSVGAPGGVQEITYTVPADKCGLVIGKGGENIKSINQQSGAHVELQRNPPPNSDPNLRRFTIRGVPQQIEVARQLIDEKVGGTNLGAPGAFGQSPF
Sequence of IGF2BP3(3-4) (O00425 387-579): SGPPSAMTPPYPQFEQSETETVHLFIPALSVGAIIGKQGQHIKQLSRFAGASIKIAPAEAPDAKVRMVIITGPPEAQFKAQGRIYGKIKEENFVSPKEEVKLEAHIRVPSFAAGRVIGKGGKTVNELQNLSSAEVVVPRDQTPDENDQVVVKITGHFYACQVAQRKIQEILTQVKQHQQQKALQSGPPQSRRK

For CAGUGCAAUGAUGAAAGGGCAU, the binding signal was determined as 32.5 ± 3.78 fluorescence intensity with ADARB2(2); 52.55 ± 0.495 fluorescence intensity with FBP3(1-4); 53.6 ± 2.39 fluorescence intensity in the assay with IGF2BP3(3-4); 102 ± 2.74 fluorescence intensity in the assay with DGCR8; 37.7 ± 8.53 fluorescence intensity with QKI.
The like results for UGAGGUAGUAGGUUGUAUGGUU were, in that order, 59.45 ± 0.594 fluorescence intensity, 77.1 ± 5.85 fluorescence intensity, 96.125 ± 0.0778 fluorescence intensity, 110 ± 8.32 fluorescence intensity and 33.2 ± 5.98 fluorescence intensity.
The like results for UGAGGUAGUAGGUUGUGUGGUU were, in that order, 85.94 ± 0.24 fluorescence intensity, 107 ± 3.19 fluorescence intensity, 169 ± 5.85 fluorescence intensity, 212.8 ± 0.537 fluorescence intensity and 66.4 ± 1.27 fluorescence intensity.
Turning to UGAGGUAGUAGGUUGUAUAGUU, the binding signal with FBP3(1-4) is 38 ± 4.14 fluorescence intensity; with IGF2BP3(3-4) it was 29.1 ± 0.552 fluorescence intensity; in the assay with DGCR8 it was 38.6 ± 3.32 fluorescence intensity; with QKI it was 20.4 ± 2.35 fluorescence intensity.
With AGAGGUAGUAGGUUGCAUAGUU, the binding signal with ADARB2(2) was 23.8 ± 11.5 fluorescence intensity; in the assay with FBP3(1-4) it was 63.6 ± 6.09 fluorescence intensity; with IGF2BP3(3-4) it was 64.5 ± 3.37 fluorescence intensity; in the assay with DGCR8 it was 130 ± 1.15 fluorescence intensity; with QKI, 33.1 ± 1.25 fluorescence intensity.

The record behind these values is paper PMC11574364.
